Sampled rows, rich in hits. Any-hit rate of the full collection: about 17%.
ATXN2 expr inh – Primary qHTS for Inhibitors of ATXN expression. HEK-293 ATXN2-luciferase reporter, luminescence, 24 h. Potency, µM (highest dose often 57 µM), for the others: top-dose activity change, negative = inhibition, hits mostly inhibitors. 0.72% of 360,000 active; also: % is scaled to controls: 0 for no effect and ±100 for the full control effect; nearly all actives have a fitted effect of over 55% in size
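qHTS (up to 57 uM final) was run with 24 h compound exposure of reporter cells at 37 °C. Each well was multiplexed: SteadyGlo luminescence measured ATXN2-luciferase expression after a fluorogenic Gly-Phe-AFC viability readout (25 uM final).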
DT40 TDP1 CPT – qHTS for Inhibitors of human tyrosyl-DNA phosphodiesterase 1 (TDP1): qHTS in cells in presence of CPT | 12% of 420,000 active | AID 686979, 2013 | chicken DT40 Tdp1-/-;hTDP1 cells + 20 nM CPT, ATP luminescence, 48 h | Potency, µM (series often up to 46.2 µM), for the others: at the top dose activity change, negative = growth inhibition, actives largely listed as inhibitors; also: % is scaled to controls: 0 for no effect and ±100 for the full control effect; nearly all actives have a fitted effect of over 55% in size
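Cell growth measured by CellTiter-Glo luminescence after a minimum 48 h, 37 C compound exposure with 20 nM CPT in Tdp1-knockout DT40 cells stably expressing hTDP1, seeded 400/well; qHTS titration format.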
HepG2 viability – qHTS for Inhibitors of TGF-b: Cytotox Counterscreen | HepG2 CAGA-GFP viability, ATP luminescence, 18 h | Potency, µM (titrated, usually from 46.1 µM), inactives show top-dose activity change, negative = cytotoxicity, most hits filed as cytotoxic | 0.76% of 410,000 active
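CellTiter-Glo luminescence gave cytotoxicity after 18 hours at 37 degrees C. The cells were HepG2 CAGA-GFP in 1% FBS DMEM, stimulated with 500 pg/mL TGF-beta after compound addition. %Activity was normalised to no-cell wells (complete cell-killing) and DMSO (no toxicity), and curves were fitted and classified.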
ATXN viability – Viability Counterscreen for Primary qHTS for Inhibitors of ATXN expression | S2 cells (HEK-293 line with an ATXN2-luciferase reporter) viability, CellTiter-Fluor protease fluorescence, 24 h | Potency, µM (top dose mostly 56.7 µM), actives largely listed as cytotoxic | 0.49% of 400,000 active | AID 651635, 2014; also: nearly all actives have a fitted effect of over 40% in size
TGFb inhibitor – qHTS for Inhibitors of TGF-b; HepG2 CAGA-GFP TGF-b/SMAD3 reporter, GFP fluorescence, 18 h; TGF-beta stimulated, 500 pg/mL final; Potency, µM (doses to about 46.1 µM), without a hit: at the top dose activity, negative = inhibition, actives largely listed as inhibitors; 1.2% of 410,000 active; AID 588855, 2011; also: % is scaled to controls: 0 for no effect and ±100 for the full control effect; nearly all actives have a fitted effect of over 65% in size
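TGF-beta reporter screen: HEPG2 CAGA-GFP, 1% FBS, 500 pg/mL TGF-beta final, 18 h; per-cell GFP summed per well; curves fitted and categorized by class.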
TDP1 cell noCPT – qHTS for Inhibitors of human tyrosyl-DNA phosphodiesterase 1 (TDP1): qHTS in cells in absence of CPT | DT40 Tdp1-/- hTDP1 cells, no CPT, ATP luminescence, 48 h | Potency, µM (series often up to 46.2 µM), for inactives: top-dose activity change, negative = growth inhibition, usual class: inhibitors | 15% of 420,000 active; also: % is scaled to controls: 0 for no effect and ±100 for the full control effect; nearly all actives have a fitted effect of over 55% in size
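Camptothecin absent (DMSO only). Human TDP1-complemented DT40 knockout cells, 400 cells/well, 37 °C for minimum 48 hr; ATP measured via CellTiter-Glo, 30 min dark incubation, luminescence.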
Active calls of the source: *; i = inactive; ? = inconclusive; / = no result shown; [ ] = remark or other dose. Calls follow the shape of the dose curve; as a rule, active = well fitted curve in the direction sought with a large enough effect; inconclusive = small, poorly fitted or top-dose-only effect, or another doubt; inactive = no such curve, though single readings can be large; an effect the other way counts as inactive or inconclusive. Potency is read from the fitted curve at half-maximal effect.

SMILES	ATXN2 expr inh	DT40 TDP1 CPT	HepG2 viability	ATXN viability	TGFb inhibitor	TDP1 cell noCPT
COCCn1nnnc1CN1CCSCC1	-27%	-12%	-16%	i	17%	-1%
Cc1ccc(NC(N)=S)cc1C	-11%	?	-32%	i	-23%	?
Cc1ccc(C)c(NC(=O)c2cnn(-c3cccc(F)c3)c2C2CCN(C(=O)OC(C)(C)C)CC2)c1	?	?	-45%	?	?	23µM*
COc1ccc(C(=O)Nc2ccccc2N2CCN(C(=O)C(C)C)CC2)cc1Cl	4%	?	-35%	i	-8%	?
CCOC(=O)C1CCCN(C(=O)CNC(=O)Cn2ccc3ccccc3c2=O)C1 (centres undefined)	-3%	-15%	-13%	i	-7%	-13%
NC(=O)N[C@@H](CCC(=O)O)C(=O)O	-4%	1%	/	i	/	-7%
Cc1ccc2oc(C(=O)N(Cc3ccccc3F)C3CCS(=O)(=O)C3)c(C)c2c1 (centres undefined)	/	?	-16%	/	-27%	23µM*
CCCCCC(=O)N1C[C@H](n2cc(COC(=O)c3ccccc3)nn2)[C@@H](O)C[C@@H]1c1ccc(OC)cc1	?	21µM*	-27%	?	-7%	?
Cc1ccc(C(=O)Nc2cc(S(=O)(=O)N3CCOCC3)ccc2N2CCCC2)cc1	/	-15%	-8%	?	?	?
COc1ccc2nc(Nc3nc(C)c(CCC(C)C)c(=O)[nH]3)nc(C)c2c1	-10%	?	-3%	i	19%	18µM*
CC(C)CC(=O)n1sc(NC(=O)c2ccccc2)nc1=O	-6%	15µM*	-11%	?	?	21µM*
Cc1ccc(C)c(-c2ccc(=O)n(Cc3c(F)cccc3Cl)n2)c1	-1%	?	-31%	i	?	?
CCCSc1ncc(Cl)c(C(=O)Nc2sc(C(C)=O)c(C)c2C(=O)OCC)n1	/	3%	12%	/	/	-24%
COc1ccc(-c2nc(N)nc(C(F)(F)F)c2-c2ccccc2OC)c(O)c1	/	?	-42%	i	-27%	23µM*
CCc1ccc(NS(=O)(=O)c2ccc3[nH]cc(C(=O)NCc4ccc(C)cc4)c(=O)c3c2)cc1	?	?	20µM*	i	?	?
CC(C)NC(=O)[C@@H]1C[C@@H](Sc2nc3ccccc3[nH]2)CN1C1Cc2ccccc2C1	/	?	/	i	/	?
COc1ccccc1N1CCN(c2ncnc3c2c(-c2ccccc2)cn3-c2cccc(Cl)c2)CC1	/	?	-9%	/	-2%	?
CSc1ncccc1C(=O)Nc1cccc(S(=O)(=O)N(C)c2ccccc2)c1	-29%	18µM*	-14%	i	-3%	?
CN(Cc1ccc(Cl)s1)C(=O)CCl	13µM*	3.3µM*	-63%	/	7.1µM*	1.8µM*
O=C(CSc1ncnc2c1cnn2CCc1ccccc1)Nc1cccc(C(F)(F)F)c1	-18%	?	-26%	i	?	23µM*
Cc1ccccc1NC(=O)COc1ccccc1C(=O)Nc1ccccc1	/	-6%	/	/	/	-30%
COc1ccc(-c2nc(N3CCN(S(=O)(=O)c4ccc(F)cc4)CC3)c3ccccc3n2)cc1	/	/	-7%	/	2%	/
COc1ccc(/C=C/C(=O)Nc2nc(-c3cccs3)ns2)cc1	/	?	-50%	/	-5%	18µM*
C/C(=N\NC(=S)Nc1cccc(C)c1)c1cccc(N)c1	28%	0.92µM*	5%	i	15%	0.92µM*
CCc1cccc(NC(=O)Cn2c(=O)n(CCC(=O)NCC3CCCO3)c(=O)c3cc(OC)c(OC)cc32)c1 (centres undefined)	-8%	?	-8%	i	-1%	?
SMILES	ATXN2 expr inh	DT40 TDP1 CPT	HepG2 viability	ATXN viability	TGFb inhibitor	TDP1 cell noCPT
Cc1ccccc1Cc1c(C)nc2nc(SCC(=O)N(C)c3ccccc3)nn2c1C	0%	23µM*	-21%	i	-27%	?
CC(Sc1nc(=O)cc(N)n1CCc1ccccc1)C(=O)Nc1ccccc1C#N (centres undefined)	0%	/	-18%	i	8%	/
O=C(Nc1ccc(N2CCN(C(=O)c3ccco3)CC2)c(Cl)c1)c1cccs1	?	21µM*	-35%	i	4%	21µM*
COc1ccc(CCNC(=O)[C@H](C)N2C(=O)N3CCc4c([nH]c5ccccc45)[C@@]3(C)C2=O)cc1	-19%	21µM*	-42%	i	-16%	16µM*
O=C(c1cc(C(F)(F)F)cc(C(F)(F)F)c1)N1CCC2(CCCN(c3ccncc3)C2)CC1	/	?	/	/	/	21µM*
O=C1c2[nH]nc(-c3ccccc3)c2C(c2ccccc2)N1c1cccc(C(F)(F)F)c1 (centres undefined)	?	12µM*	18µM*	?	?	16µM*
CC(C)(C)NC(=O)CN1CCN(C(=O)CCl)CC1	-12%	23µM*	-12%	?	?	21µM*
Cc1ccccc1Oc1ccccc1N	8%	-8%	-1%	i	2%	5%
O=C(Nc1ccccc1Cl)c1ccc(F)c(S(=O)(=O)NCc2ccc(Cl)c(Cl)c2)c1	/	?	-35%	/	?	?
O=C(N/N=C/c1cn(-c2ccccc2)nc1-c1cccs1)c1ccncc1	-8%	?	-12%	?	-4%	?
Cc1ccc2c(c1)-c1c(cnc3cc(-c4ccccc4)nn13)CO2	2%	-21%	-13%	i	2%	-7%
O=C(NNS(=O)(=O)c1cccc(Cl)c1Cl)c1cccc(S(=O)(=O)N2CCOCC2)c1	1%	-6%	-12%	i	0%	-10%
C1CCc2c(nc3nnnn3c2N2CCOCC2)C1	2%	-5%	5%	i	10%	-19%
COc1ccc(-c2nnc(SCc3nc4ccccc4s3)n2C(C)C)cc1	26%	?	-16%	i	-11%	21µM*
CCCC(=O)Nc1nnc2n1CCS2	3%	0%	-9%	i	1%	0%

Source: PubChem BioAssay
